Data: the supplement of paper PMC10849652
Targets with a hit are over-represented here; the source holds about 7,900 in all. About 0.6% of all pairs of compound and target were hits.

Key:
Assay in all cases: log2 fold change, soluble protein after heating vs DMSO (PISA); higher = thermal stabilisation; K562 cells, 10 uM, 30 min; active = over 0.2 and 3.5 SD of the protein, either way, in both replicates (recomputed)
[1] = compound: CS(=O)(=O)c1ccc(-c2cnc(N)c(C(=O)Nc3ccccc3)n2)cc1
Outline: (§1)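 K562 cells at 2×10^6 cells/mL were treated for 30 min with 10 μM compound, and aliquots were heated for 3 min over 48°C-58°C before pooling. Extraction used PBS with 0.5% NP-40 at 4°C, and soluble protein was the supernatant after 21,000xg for 90 min, measured by TMTpro 16plex LC-MS/MS with channel sums equalised. Thermal stability values, relative to control samples and from duplicates, are log2 fold changes.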

[2] = compound: C[C@@H](Oc1cc(-c2cnn(C3CCNCC3)c2)cnc1N)c1c(Cl)ccc(F)c1Cl [crizotinib]
Outline: as §1

[3] = compound: C[C@@H]1COCCN1C2=NC(=NC(=C2)C3(CC3)S(=O)(=O)C)C4=C5C=CNC5=CC=C4
Outline: as §1

[4] = compound: C[C@H](C1=CC=C(C=C1)C(=O)NC2=C3C=CNC3=NC=C2)N
Outline: as §1

[5] = compound: C[C@H](Nc1ncnc2nc[nH]c12)c1cc2cccc(Cl)c2c(=O)n1-c1ccccc1 [duvelisib]
Outline: as §1

[6] = compound: Cc1cc(Nc2cc(CN3CCOCC3)c3nc(C)c(Cc4ccc(Cl)cc4F)n3n2)n[nH]1 [gandotinib]
Outline: as §1

[7] = compound: Cc1cc(Nc2cc(N3CCN(C)CC3)nc(Sc3ccc(NC(=O)C4CC4)cc3)n2)n[nH]1 [tozasertib]
Outline: as §1

[8] = compound: Cc1cc(SCc2sc(-c3ccc(C(F)(F)F)cc3)nc2C)ccc1OCC(=O)O
Outline: as §1

[9] = compound: Cc1ccc(-n2nc(C(C)(C)C)cc2NC(=O)Nc2ccc(OCCN3CCOCC3)c3ccccc23)cc1 [doramapimod]
Outline: as §1

[10] = compound: Cc1ccc(C(=O)N(CCCN)[C@@H](c2nc3cc(Cl)ccc3c(=O)n2Cc2ccccc2)C(C)C)cc1 [ispinesib]
Outline: as §1

[11] = compound: Cc1ccc(NC(=O)c2ccc(CN3CC[C@H](N(C)C)C3)c(C(F)(F)F)c2)cc1Nc1nccc(-c2cncnc2)n1 [bafetinib]
Outline: as §1

[12] = compound: Cc1cccc(CC(=O)N2CCc3c2ccc(-c2cn(C)c4ncnc(N)c24)c3F)n1
Outline: as §1

[13] = compound: Cc1cn(-c2cc(NC(=O)c3ccc(C)c(Nc4nccc(-c5cccnc5)n4)c3)cc(C(F)(F)F)c2)cn1 [nilotinib]
Outline: as §1

[14] = compound: Cc1nc(Nc2n[nH]c3c2CN(C(=O)N[C@H](CN(C)C)c2ccccc2)C3(C)C)c2sccc2n1
Outline: as §1

[15] = compound: Cc1nc(Nc2ncc(C(=O)Nc3c(C)cccc3Cl)s2)cc(N2CCN(CCO)CC2)n1 [dasatinib]
Outline: as §1

[16] = compound: Cc1ncc(-c2ccnc(Nc3ccc(S(C)(=O)=O)cc3)n2)n1C(C)C
Outline: as §1

[17] = compound: Cn1cc(-c2ccc3c(c2)CCN3C(=O)Cc2cccc(C(F)(F)F)c2)c2c(N)ncnc21
Outline: as §1

[18] = compound: Cn1cc(-c2ccc3nnc(C(F)(F)c4ccc5ncccc5c4)n3n2)cn1
Outline: as §1

[19] = compound: Cn1cncc1[C@@](N)(c1ccc(Cl)cc1)c1ccc2c(c1)c(-c1cccc(Cl)c1)cc(=O)n2C [tipifarnib]
Outline: as §1

[20] = compound: FC(F)(F)c1ccc(/C=C/c2nc(COc3ccc(CCCCn4ccnn4)cc3)co2)cc1 [mubritinib]
Outline: as §1

Measured: log2 fold change

CRKL (UniProt P46109)
inactive: [1] 0.037 | [3] 0.008 | [4] -0.045 | [5] 0.075 | [6] -0.027 | [7] -0.357 | [8] 0.012 | [9] -0.024 | [10] 0.046 | [12] 0.013 | [14] -0.054 | [16] 0.023 | [17] 0.004 | [18] 0.028 | [19] 0.024 | [20] 0.049
active: [2] -1.34 | [11] -1.41 | [13] -1.34 | [15] -2.17

CDK13 (UniProt Q14004)
active: [6] -0.414
inactive: [1] -0.075 | [2] -0.124 | [3] -0.036 | [4] 0.095 | [5] 0.043 | [7] -0.118 | [8] 0.141 | [9] -0.006 | [10] 0.063 | [11] 0.092 | [12] -0.018 | [13] -0.024 | [14] -0.149 | [15] -0.089 | [16] -0.108 | [17] -0.028 | [18] -0.098 | [19] 0.069 | [20] 0.023

CNOT1 (UniProt A5YKK6)
Sequence of UniProt A5YKK6 (A5YKK6 whole entry, looked up): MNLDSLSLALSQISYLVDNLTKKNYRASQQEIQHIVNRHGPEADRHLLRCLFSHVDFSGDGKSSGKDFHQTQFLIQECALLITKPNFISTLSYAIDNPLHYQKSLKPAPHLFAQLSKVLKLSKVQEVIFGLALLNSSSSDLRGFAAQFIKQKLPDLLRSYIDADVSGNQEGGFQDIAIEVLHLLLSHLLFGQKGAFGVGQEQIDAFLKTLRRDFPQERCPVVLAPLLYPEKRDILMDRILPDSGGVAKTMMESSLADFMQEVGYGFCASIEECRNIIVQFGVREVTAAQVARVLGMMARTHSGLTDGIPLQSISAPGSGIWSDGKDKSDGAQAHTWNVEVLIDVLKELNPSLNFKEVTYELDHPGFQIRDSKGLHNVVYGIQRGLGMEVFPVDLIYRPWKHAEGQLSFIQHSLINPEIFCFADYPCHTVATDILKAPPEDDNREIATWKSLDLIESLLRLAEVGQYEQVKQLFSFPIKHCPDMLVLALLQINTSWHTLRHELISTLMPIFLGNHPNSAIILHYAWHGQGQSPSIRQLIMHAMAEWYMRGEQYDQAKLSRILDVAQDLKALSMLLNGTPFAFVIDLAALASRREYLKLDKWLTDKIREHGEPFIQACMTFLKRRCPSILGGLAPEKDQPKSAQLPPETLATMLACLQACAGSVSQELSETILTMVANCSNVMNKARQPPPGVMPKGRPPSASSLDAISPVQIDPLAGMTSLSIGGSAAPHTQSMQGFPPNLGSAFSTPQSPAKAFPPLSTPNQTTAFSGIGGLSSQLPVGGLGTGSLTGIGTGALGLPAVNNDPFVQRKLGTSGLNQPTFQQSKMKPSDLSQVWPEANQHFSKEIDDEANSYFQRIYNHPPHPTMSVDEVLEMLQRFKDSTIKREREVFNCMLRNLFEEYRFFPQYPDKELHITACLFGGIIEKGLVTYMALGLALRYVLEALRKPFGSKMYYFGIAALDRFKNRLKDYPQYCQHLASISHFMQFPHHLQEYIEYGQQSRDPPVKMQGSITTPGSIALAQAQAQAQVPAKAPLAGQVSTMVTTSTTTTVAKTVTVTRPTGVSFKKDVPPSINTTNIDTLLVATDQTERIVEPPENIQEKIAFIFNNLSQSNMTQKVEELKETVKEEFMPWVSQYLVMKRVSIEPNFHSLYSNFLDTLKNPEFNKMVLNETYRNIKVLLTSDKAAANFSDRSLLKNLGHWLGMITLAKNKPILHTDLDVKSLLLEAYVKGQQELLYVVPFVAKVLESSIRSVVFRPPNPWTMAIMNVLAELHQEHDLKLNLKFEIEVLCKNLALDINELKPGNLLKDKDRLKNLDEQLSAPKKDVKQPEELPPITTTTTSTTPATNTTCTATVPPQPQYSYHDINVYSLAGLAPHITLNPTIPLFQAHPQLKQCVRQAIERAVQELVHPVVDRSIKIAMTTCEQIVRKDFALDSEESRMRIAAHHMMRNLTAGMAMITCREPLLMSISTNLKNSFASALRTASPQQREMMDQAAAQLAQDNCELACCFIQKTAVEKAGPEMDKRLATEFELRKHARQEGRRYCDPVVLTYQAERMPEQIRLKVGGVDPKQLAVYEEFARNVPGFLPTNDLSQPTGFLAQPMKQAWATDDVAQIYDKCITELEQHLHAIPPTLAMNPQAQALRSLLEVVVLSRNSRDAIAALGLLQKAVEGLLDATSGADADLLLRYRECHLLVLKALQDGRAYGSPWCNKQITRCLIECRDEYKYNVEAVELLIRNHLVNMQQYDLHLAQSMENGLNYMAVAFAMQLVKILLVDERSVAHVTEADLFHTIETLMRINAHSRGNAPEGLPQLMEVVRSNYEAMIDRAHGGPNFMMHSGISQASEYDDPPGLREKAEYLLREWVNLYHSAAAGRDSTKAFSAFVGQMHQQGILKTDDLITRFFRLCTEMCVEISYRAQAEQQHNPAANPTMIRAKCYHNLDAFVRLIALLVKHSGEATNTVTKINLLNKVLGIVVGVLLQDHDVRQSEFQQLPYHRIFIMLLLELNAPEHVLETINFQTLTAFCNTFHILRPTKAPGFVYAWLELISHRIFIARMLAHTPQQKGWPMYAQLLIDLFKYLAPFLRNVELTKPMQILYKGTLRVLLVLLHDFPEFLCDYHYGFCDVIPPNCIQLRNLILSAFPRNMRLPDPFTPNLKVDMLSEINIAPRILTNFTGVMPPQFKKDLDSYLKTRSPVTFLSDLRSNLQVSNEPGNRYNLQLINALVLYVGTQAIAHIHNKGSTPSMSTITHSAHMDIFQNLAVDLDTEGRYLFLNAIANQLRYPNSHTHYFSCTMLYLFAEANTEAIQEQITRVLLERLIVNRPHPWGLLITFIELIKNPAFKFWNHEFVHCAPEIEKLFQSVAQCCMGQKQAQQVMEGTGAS
inactive: [1] 0.006 | [2] -0.087 | [3] -0.034 | [4] 0.033 | [5] 0.013 | [6] -0.043 | [7] 0.045 | [8] 0.076 | [9] -0.025 | [10] -0.038 | [11] 0.009 | [12] 0.033 | [13] -0.066 | [14] -0.058 | [15] -0.106 | [16] -0.014 | [17] 0.023 | [18] -0.035 | [19] -0.061 | [20] 0.052

CLUH (UniProt O75153)
active: [3] 0.348 | [5] 0.698 | [18] 0.478
inactive: [1] -0.001 | [2] -0.094 | [4] 0.094 | [6] -0.037 | [7] -0.024 | [8] 0.01 | [9] 0.02 | [10] 0.043 | [11] 0.007 | [12] 0.045 | [13] 0.191 | [14] 0.108 | [15] -0.093 | [16] -0.068 | [17] 0.067 | [19] -0.022 | [20] -0.018

CCNT1 (UniProt O60563)
Sequence of UniProt O60563 (O60563 whole entry, looked up): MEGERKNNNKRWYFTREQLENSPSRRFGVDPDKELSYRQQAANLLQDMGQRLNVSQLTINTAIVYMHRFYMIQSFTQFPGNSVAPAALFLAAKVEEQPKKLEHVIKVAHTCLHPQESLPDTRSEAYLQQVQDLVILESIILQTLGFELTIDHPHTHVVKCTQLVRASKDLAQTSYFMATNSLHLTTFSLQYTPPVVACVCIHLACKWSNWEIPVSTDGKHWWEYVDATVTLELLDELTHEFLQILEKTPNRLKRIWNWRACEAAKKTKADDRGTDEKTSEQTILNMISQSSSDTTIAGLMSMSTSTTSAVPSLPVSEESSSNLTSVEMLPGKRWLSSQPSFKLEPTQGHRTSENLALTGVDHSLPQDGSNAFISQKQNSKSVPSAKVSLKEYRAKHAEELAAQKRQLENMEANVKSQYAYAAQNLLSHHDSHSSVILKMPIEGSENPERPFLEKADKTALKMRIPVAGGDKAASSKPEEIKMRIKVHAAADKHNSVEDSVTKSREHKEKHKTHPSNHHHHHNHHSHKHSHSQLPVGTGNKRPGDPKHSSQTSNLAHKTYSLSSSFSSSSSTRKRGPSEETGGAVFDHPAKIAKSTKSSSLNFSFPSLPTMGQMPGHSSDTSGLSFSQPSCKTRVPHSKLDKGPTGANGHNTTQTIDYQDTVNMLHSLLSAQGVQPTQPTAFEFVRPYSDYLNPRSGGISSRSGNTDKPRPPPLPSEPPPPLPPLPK
inactive: [1] -0.124 | [2] -0.088 | [3] -0.098 | [4] 0.13 | [5] -0.076 | [6] -0.1 | [7] -0.075 | [8] 0.076 | [9] 0.181 | [10] -0.277 | [11] 0.062 | [12] 0.036 | [13] 0.027 | [14] -0.272 | [15] -0.016 | [16] -0.301 | [17] -0.051 | [18] -0.122 | [19] 0.142 | [20] -0.093

CPSF6 isoform 2 (UniProt Q16630)
active: [4] -0.292 | [14] -1.43
inactive: [1] -0.014 | [2] -0.025 | [3] 0.075 | [5] -0.004 | [6] -0.034 | [7] -0.03 | [8] -0.012 | [9] 0.004 | [10] 0.11 | [11] 0.079 | [12] -0.136 | [13] 0.06 | [15] 0.009 | [16] 0.014 | [17] 0.039 | [18] -0.008 | [19] 0.031 | [20] 0.006

CES2 isoform 4 (UniProt O00748)
active: [17] 0.489
inactive: [1] 0.162 | [2] 0.154 | [3] 0.03 | [4] -0.079 | [5] 0.019 | [6] 0.048 | [7] -0.093 | [8] -0.188 | [9] 0.144 | [10] -0.047 | [11] -0.006 | [12] -0.104 | [13] 0.274 | [14] -0.045 | [15] 0.119 | [16] -0.036 | [18] 0.166 | [19] 0.28 | [20] 0.111

CA1 (UniProt P00915)
inactive: [1] 0.005 | [2] 0 | [3] 0.046 | [4] -0.094 | [5] -0.001 | [6] -0.036 | [7] 0.018 | [8] 0.019 | [9] -0.012 | [10] 0.116 | [11] -0.017 | [12] -0.055 | [13] -0.004 | [14] -0.014 | [15] -0.007 | [16] 0.011 | [17] 0.029 | [18] -0.008 | [19] -0.011 | [20] 0.067

CD63 (UniProt P08962)
Sequence of UniProt P08962 (P08962 whole entry, looked up): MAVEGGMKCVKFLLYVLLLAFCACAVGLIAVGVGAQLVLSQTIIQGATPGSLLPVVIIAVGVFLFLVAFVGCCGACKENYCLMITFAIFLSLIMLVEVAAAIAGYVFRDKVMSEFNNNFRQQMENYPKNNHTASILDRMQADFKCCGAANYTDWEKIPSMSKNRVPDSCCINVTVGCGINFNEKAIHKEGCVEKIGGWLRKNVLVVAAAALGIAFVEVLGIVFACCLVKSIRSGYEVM
inactive: [1] 0.039 | [2] -0.076 | [3] 0.009 | [4] -0.013 | [5] 0.014 | [6] -0.023 | [7] -0.007 | [8] -0.022 | [9] 0.033 | [10] -0.092 | [11] -0.069 | [12] -0.059 | [13] -0.023 | [14] 0.074 | [15] 0.021 | [16] 0.002 | [17] -0.047 | [18] 0.002 | [19] 0.043 | [20] -0.003

CLCN3 (UniProt P51790)
active: [10] -0.549
inactive: [1] -0.05 | [2] -0.191 | [3] 0.012 | [4] -0.003 | [5] 0.046 | [6] -0.062 | [7] 0.04 | [8] -0.006 | [9] -0.03 | [11] -0.112 | [12] -0.022 | [13] -0.007 | [14] 0.04 | [15] 0.019 | [16] -0.027 | [17] 0.03 | [18] 0.049 | [19] 0.015 | [20] 0.024

COQ9 (UniProt O75208)
Sequence of UniProt O75208 (O75208 whole entry, looked up): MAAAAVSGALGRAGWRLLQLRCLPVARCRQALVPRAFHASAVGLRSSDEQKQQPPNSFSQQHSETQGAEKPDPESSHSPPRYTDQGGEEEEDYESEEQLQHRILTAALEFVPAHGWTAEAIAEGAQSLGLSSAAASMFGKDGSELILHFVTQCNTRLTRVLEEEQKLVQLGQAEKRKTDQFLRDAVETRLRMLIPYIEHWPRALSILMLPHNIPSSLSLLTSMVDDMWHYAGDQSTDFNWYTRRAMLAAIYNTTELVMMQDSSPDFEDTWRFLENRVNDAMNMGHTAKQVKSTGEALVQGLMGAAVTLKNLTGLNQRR
inactive: [1] 0.02 | [2] -0.067 | [3] 0.03 | [4] -0.064 | [5] -0.043 | [6] -0.029 | [7] 0.009 | [8] 0.032 | [9] -0.079 | [10] -0.055 | [11] -0.124 | [12] 0.074 | [13] -0.06 | [14] -0.035 | [15] -0.147 | [16] 0.001 | [17] 0.052 | [18] 0.028 | [19] -0.068 | [20] -0.04

CCNB1 (UniProt P14635)
inactive: [1] -0.002 | [2] -0.021 | [3] -0.044 | [4] -0.024 | [5] 0.06 | [6] -0.004 | [7] -0.042 | [8] -0.025 | [9] -0.011 | [10] 0.043 | [11] -0.018 | [12] 0.009 | [13] 0.04 | [14] -0.156 | [15] 0.02 | [16] -0.025 | [17] 0.006 | [18] 0.003 | [19] 0.02 | [20] 0.08

CLTB (UniProt P09497)
Sequence of UniProt P09497 (P09497 whole entry, looked up): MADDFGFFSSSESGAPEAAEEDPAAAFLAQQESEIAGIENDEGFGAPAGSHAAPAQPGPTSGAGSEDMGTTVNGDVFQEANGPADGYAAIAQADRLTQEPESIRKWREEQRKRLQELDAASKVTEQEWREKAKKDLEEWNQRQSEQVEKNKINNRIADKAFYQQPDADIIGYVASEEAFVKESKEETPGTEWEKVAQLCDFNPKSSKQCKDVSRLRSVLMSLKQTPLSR
inactive: [1] -0.058 | [2] 0.007 | [3] -0.004 | [4] -0.047 | [5] -0.035 | [6] 0.026 | [7] -0.011 | [8] -0.056 | [9] -0.012 | [10] 0.085 | [11] 0.095 | [12] 0.002 | [13] 0.077 | [14] 0.024 | [15] 0.081 | [16] 0.005 | [17] -0.02 | [18] -0.019 | [19] -0.006 | [20] -0.016

C9orf64 (UniProt Q5T6V5)
Sequence of UniProt Q5T6V5 (Q5T6V5 whole entry, looked up): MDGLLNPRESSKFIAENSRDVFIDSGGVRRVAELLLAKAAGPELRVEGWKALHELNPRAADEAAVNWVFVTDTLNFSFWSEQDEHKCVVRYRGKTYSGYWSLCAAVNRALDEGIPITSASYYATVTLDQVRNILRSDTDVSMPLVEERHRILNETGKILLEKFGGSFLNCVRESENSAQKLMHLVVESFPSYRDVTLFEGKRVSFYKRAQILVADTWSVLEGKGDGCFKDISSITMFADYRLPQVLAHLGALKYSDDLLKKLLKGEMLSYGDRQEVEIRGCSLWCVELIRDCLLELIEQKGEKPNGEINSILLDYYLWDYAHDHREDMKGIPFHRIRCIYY
inactive: [1] 0.049 | [2] -0.329 | [3] 0.091 | [4] 0 | [5] 0.096 | [6] -0.128 | [7] -0.012 | [8] 0.097 | [9] -0.005 | [10] -0.207 | [11] 0.031 | [12] 0.218 | [13] -0.045 | [14] -0.094 | [15] -0.197 | [16] -0.04 | [17] 0.079 | [18] 0.085 | [19] -0.163 | [20] 0.282

COA6 isoform 2 (UniProt Q5JTJ3)
Sequence of UniProt Q5JTJ3 (Q5JTJ3 whole entry, looked up): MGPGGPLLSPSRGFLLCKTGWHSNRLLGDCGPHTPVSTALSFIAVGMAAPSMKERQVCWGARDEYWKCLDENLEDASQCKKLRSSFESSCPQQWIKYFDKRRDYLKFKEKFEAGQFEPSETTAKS
inactive: [1] 0.026 | [2] -0.001 | [3] -0.07 | [4] -0.155 | [5] 0.068 | [6] 0.082 | [7] 0.109 | [8] 0.159 | [9] 0 | [10] 0.035 | [11] -0.093 | [12] 0.002 | [13] -0.064 | [14] 0.02 | [15] -0.017 | [16] 0.012 | [17] -0.097 | [18] 0.035 | [19] -0.008 | [20] 0.041

CCNK isoform 4 (UniProt O75909)
Sequence of UniProt O75909 (O75909 whole entry, looked up): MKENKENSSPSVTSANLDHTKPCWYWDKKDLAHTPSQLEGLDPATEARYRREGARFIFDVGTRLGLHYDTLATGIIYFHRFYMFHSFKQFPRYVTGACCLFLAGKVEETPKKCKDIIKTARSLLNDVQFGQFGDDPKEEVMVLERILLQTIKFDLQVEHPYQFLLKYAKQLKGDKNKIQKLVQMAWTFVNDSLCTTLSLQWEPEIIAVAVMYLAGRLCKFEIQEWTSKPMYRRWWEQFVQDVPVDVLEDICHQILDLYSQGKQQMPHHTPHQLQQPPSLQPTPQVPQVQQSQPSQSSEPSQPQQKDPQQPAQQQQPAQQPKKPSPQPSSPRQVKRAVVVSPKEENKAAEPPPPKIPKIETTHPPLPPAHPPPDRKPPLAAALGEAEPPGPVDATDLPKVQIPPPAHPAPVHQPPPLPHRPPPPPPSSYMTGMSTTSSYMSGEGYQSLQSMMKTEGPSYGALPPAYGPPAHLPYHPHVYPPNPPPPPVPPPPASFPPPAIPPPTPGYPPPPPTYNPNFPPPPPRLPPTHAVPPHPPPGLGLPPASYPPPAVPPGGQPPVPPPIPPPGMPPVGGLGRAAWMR
inactive: [1] -0.014 | [2] -0.023 | [3] 0.073 | [4] -0.042 | [5] -0.06 | [7] 0.157 | [8] 0.016 | [9] 0.157 | [10] 0.03 | [11] 0.106 | [12] -0.021 | [13] 0.045 | [14] 0.046 | [15] -0.013 | [16] -0.025 | [17] -0.118 | [18] -0.069 | [19] 0.096 | [20] 0.006
active: [6] 0.324
